HepG2 viability: kills HepG2 cells in TGF-b inhibitor counter-screen | HepG2 CAGA-GFP viability, ATP luminescence, 18 h | Potency, µM (series often up to 46.1 µM), inactives show at the highest dose activity change, negative = cytotoxicity, actives largely listed as cytotoxic | 410,000 tested, 0.76% active | AID 588856; further: potency means the concentration at half of the fitted maximal effect
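CellTiter-Glo luminescence gave cytotoxicity after 18 hours at 37 degrees C. The cells were HepG2 CAGA-GFP in 1% FBS DMEM, stimulated with 500 pg/mL TGF-beta after compound addition. %Activity was normalised to no-cell wells (complete cell-killing) and DMSO (no toxicity), and curves were fitted and classified.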
TGFb SMAD3 inh: blocks TGF-b signaling | HepG2 CAGA-GFP TGF-b/SMAD3 reporter, GFP fluorescence, 18 h; TGF-beta stimulated, 500 pg/mL final | Potency, µM (series often up to 46.1 µM), for inactives: at the highest dose activity, negative = inhibition, hits mostly inhibitors | 410,000 tested, 1.2% active | AID 588855; further: potency means the concentration at half of the fitted maximal effect; on the % scale 0 is the no-effect control and ±100 the full control effect; nearly all actives have a fitted effect of over 65% in size
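Inhibition of TGF-beta-driven CAGA-GFP reporter expression in HEPG2 cells is measured by cellular GFP fluorescence after 18 h stimulation with 500 pg/mL recombinant TGF-beta in 1% FBS medium at 37 degrees C.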
uPA surface inh: cell surface uPA generation inhibition; 330,000 tested, 0.31% active; Potency, µM (titrated, usually from 38.3 µM), for inactives: at the top dose activity change, negative = inhibition, most hits filed as inhibitors; cell surface uPA generation assay, qHTS; active means well fitted inhibition curve with a large enough effect; inconclusive means small, poorly fitted or top-dose-only effect; inactive means no such curve, though single readings can be large or run the other way; tested in mouse RAW 264.7 cells; further: potency means the concentration at half of the fitted maximal effect; on the % scale 0 is the no-effect control and ±100 the full control effect; nearly all actives have a fitted effect of over 55% in size
ATXN2 expr inh: inhibitors of ATXN2 expression; HEK-293 ATXN2-luciferase reporter, luminescence, 24 h; Potency, µM (titrated, usually from 57 µM), inactives show top-dose activity change, negative = inhibition, actives largely listed as inhibitors; 360,000 tested, 0.72% active; AID 1745845; further: potency means the concentration at half of the fitted maximal effect; on the % scale 0 is the no-effect control and ±100 the full control effect; nearly all actives have a fitted effect of over 55% in size
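ATXN2-luciferase reporter cells (luciferase flanked by upstream and downstream ATXN2 gene portions) were treated 24 h at 37 °C with compounds at up to 57 uM. SteadyGlo luminescence gave expression; GF-AFC fluorescence gave viability.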
Giardia kill: Giardia lamblia killing | activity change, % at 7.66 µM, hits read low | AID 540267 | 340,000 tested, 0.15% active | Giardia lamblia trophozoite viability; in the data active means activity change below about -80%; inconclusive means between about -30% and that limit;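 further: parasites exposed to compound for two days anaerobically before the ATP read; on the % scale 0 is the no-effect control and ±100 the full control effect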
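Killing of trophozoites was scored by loss of ATP luminescence after a 48 hrs anaerobic exposure to compounds at 37 deg C, using 100 cells per well.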
ATXN viability: cell viability loss in ATXN counter-screen; Potency, µM (series often up to 56.7 µM), most hits filed as cytotoxic; S2 cells (HEK-293 line with an ATXN2-luciferase reporter) viability, CellTiter-Fluor protease fluorescence, 24 h; 400,000 tested, 0.49% active; AID 651635; further: potency means the concentration at half of the fitted maximal effect; nearly all actives have a fitted effect of over 40% in size
An asterisk follows results filed as active; i = inactive; u = inconclusive; x = no result given; [ ] = another dose, or the depositor's remark. Only some compounds are listed: those with a hit (about 2.6% of all), similar ones and a draw of the others. Unless noted, the call rests on the fitted dose curve; in most records, active means well fitted curve in the direction sought with a large enough effect; inconclusive means small, poorly fitted or top-dose-only effect, or another doubt; inactive means no such curve, though single readings can be large; an effect the other way counts as inactive or inconclusive.

SMILES	HepG2 viability	TGFb SMAD3 inh	uPA surface inh	ATXN2 expr inh	Giardia kill	ATXN viability
N#Cc1ccc(-c2cccs2)nc1SCC(=O)Nc1cccc(C(F)(F)F)c1	11.2µM*	u	x	-5.4%	x	i
CC1=C(C(=O)N(C(C)C)C(C)C)CC(CC(=O)NCCc2ccccn2)C(=O)N1Cc1ccccc1 (stereo not drawn)	4.5%	21.2%	x	9.9%	x	i
COc1ccccc1NS(=O)(=O)c1cc(C(=O)N2CCN(C/C=C/c3ccccc3)CC2)ccc1C	2.9%	u	3.98µM*	-13.4%	-7.5	u
COc1cc2c(cc1OC)C(C)N(C(=O)Nc1ccccc1)CC2 (stereo not drawn)	11.9%	5.4%	-9.3%	-12.0%	5.8	i
CCC(C(=O)O/N=C(\N)c1ccccc1)c1ccccc1 (stereo not drawn)	-14.6%	9.0%	4.5%	5.0%	4.1	i
COc1cccc2cc(C(=O)Nc3ccc(CC(=O)O)cc3)c(=O)oc12	-6.0%	-3.1%	x	3.55µM*	x	i
COc1cc(/C=N/Nc2nncn2N)ccc1OCc1c(C)no[n+]1[O-]	10µM*	7.08µM*	11.2µM*	x	-10.2	i
NS(=O)(=O)c1ccc(NC(=O)c2nc(S(=O)(=O)Cc3ccccc3F)ncc2Cl)cc1	-41.5%	u	x	x	x	x
O=C(COc1ccccc1C(=O)Nc1ccccc1)Nc1ccc(Br)cc1	-5.8%	1.2%	x	x	x	x
N#C/C(=C(/O)c1ccc([N+](=O)[O-])s1)c1nc2ccccc2[nH]1	-34.8%	-31.0%	-24.5%	u	u	i
COc1cccc(-c2sc3ccccc3c2-c2ccc(OCCN3CCCC3)cc2)c1	20µM*	u	-10.7%	28.2µM*	12.5	u
COc1cc2nccc(Oc3ccc(NC(=O)NC4CC4)c(Cl)c3)c2cc1C(N)=O	x	x	x	3.43µM*	x	x
O=C(Nc1ccc(F)c(Cl)c1)C1CCCCC1	-11.9%	-17.4%	-2.4%	9.7%	-5.1	u
CCOC(=O)c1sc(=S)n(Cc2ccccc2)c1C	-39.8%	3.0%	1.9%	-21.0%	5.1	u
CCOc1ccc(C2C(C(N)=O)=C(C)Nc3nc(SCc4ccccc4F)nn32)cc1 (stereo not drawn)	-1.0%	-14.8%	x	1.6%	x	i
OC(COc1ccccc1)CN1CCN(C(c2ccccc2)c2ccccc2)CC1 (stereo not drawn)	-53.3%	14.1µM*	6.9%	-26.2%	7.8	i
COc1ccc(S(=O)(=O)N2CCc3ccccc32)cc1C(=O)Nc1ccc(C(N)=O)cc1	-89.9%	u	14.1µM*	u	6.0	u
C=CCc1c(C)nc2cc(-c3ccc(C)cc3)[nH]n2c1=O	2.1%	3.7%	11.2µM*	x	-26.6	i
Cc1cc(C)cc(N(C(=O)c2csnn2)C(C(=O)NC2CCCC2)c2ccccn2)c1 (stereo not drawn)	-15.3%	7.6%	4.3%	-9.2%	15.7	i
COc1ccc(C(=O)Cn2c(C(=O)/C=C/c3ccccc3)nc3ccccc32)cc1	-50.5%	1.8%	-10.7%	22.4µM*	-13.7	u
CC(CCc1ccc(O)cc1)NC(c1ccccc1)c1ccc(Cl)cc1 (stereo not drawn)	11.2µM*	u	-9.4%	u	20.0	u
CC(C)c1ccc(C2c3c(-c4ccccc4O)n[nH]c3C(=O)N2Cc2ccncc2)cc1 (stereo not drawn)	-54.1%	u	x	-8.2%	x	31.6µM*
O=C(Nc1cccc(/C=C/c2ccccn2)c1)c1ccc(-n2cncn2)c([N+](=O)[O-])c1	-21.3%	u	-9.9%	u	3.5	17.8µM*
O=C(CNC(=O)c1cccc(F)c1)N/N=C/c1cc(Br)ccc1OC(=O)/C=C/c1ccco1	-26.2%	u	u	28.2µM*	-8.1	i
CCN1CCN(C(=O)c2cnn(-c3ncc4c(n3)-c3ccccc3CCC4)c2COC)CC1	x	x	x	x	x	i
SMILES	HepG2 viability	TGFb SMAD3 inh	uPA surface inh	ATXN2 expr inh	Giardia kill	ATXN viability
Cc1ccc(NCCN(C)C)c2c(=O)c3cc(O)ccc3sc12	-114.5%	u	-10.4%	10.6µM*	9.6	26.7µM*
C=C1C(=O)CC2=C1[C@](Cc1ccc(F)cc1)(C(=O)OC)N(C(=O)c1ccccc1)C2	x	x	x	0.0%	x	u
CN(C)c1ccc(-c2cc(O)c3ncccc3c2)cc1	-35.6%	u	u	u	15.5	i
c1ccc(Nc2nc(NCC3CCCO3)c3ccccc3n2)cc1 (stereo not drawn)	-17.5%	u	-2.4%	-31.9%[11.3 µM]	17.8	u
N#C/C(=C(\O)Cc1ccccc1)c1nc2ccccc2[nH]1	-22.9%	-15.0%	-2.0%	-25.4%	-0.1	u
C[C@H]1CN([C@@H](C)CO)S(=O)(=O)c2ccc(C3=CCCC3)cc2O[C@@H]1CN(C)C(=O)C1CCCCC1	-37.8%	u	x	u	x	20µM*
CC(N)c1csc(NC(=O)c2cc(C(C)(C)C)nn2Cc2ccccc2)n1 (stereo not drawn)	-98.9%	22.4µM*	x	u	x	i
OC1(c2ccccc2)CCNCC1	x	x	x	-7.0%	x	i
O=C(Nc1nc2c(F)cc(F)cc2s1)c1ccc([N+](=O)[O-])o1	-24.6%	-0.7%	-7.2%	-2.4%	-86.2*	u
COc1ccccc1-c1nnc(N)s1	18.6%	5.1%	1.6%	-4.2%	-1.2	i
COC(=O)c1cc(C)nc2c1C(=O)C(=O)C=C2N1CCOCC1	5.01µM*	4.47µM*	-16.0%	3.55µM*	-3.2	3.16µM*
COC(=O)c1ccc(OC(=O)CS(=O)c2ccccc2[N+](=O)[O-])cc1 (stereo not drawn)	-3.7%	3.9%	2.3%	7.1%	-7.9	i
CCCc1ccc(-c2cc(C(=O)N3CCN(c4ccccn4)CC3)c3ccccc3n2)cc1	-50.0%	u	7.08µM*	-19.8%	u	i
COc1ccc(N=Nc2ccc(O)c3ncccc23)cc1	-3.7%	u	u	x	-7.8	u
O=C1c2[nH]nc(-c3ccccc3O)c2C(c2ccc(Cl)cc2)N1CCc1ccccc1 (stereo not drawn)	-91.5%	20µM*	x	x	x	x
CC=C1NC(=O)[C@H]2CSSCCC=C[C@H](CC(=O)N[C@H](C(C)C)C(=O)N2)OC(=O)[C@H](C(C)C)NC1=O	x	x	x	5.3%	x	x
CCn1cc(S(=O)(=O)c2ccc(C)cc2)[nH]c1=O	11.8%	11.1%	-0.3%	1.0%	3.6	i
O=C(Nc1ccccc1-c1cn2c(CN3CCNCC3)csc2n1)c1cnc2ccccc2n1	-105.3%	u	x	u	x	x
CCCC(=O)C1=C(c2ccc(C)cc2)N(C(=O)CCC)n2cnnc2S1	20µM*	u	x	x	x	x
COc1cccc(NC(=O)N2CCCC2)c1	14.6%	3.1%	13.1%	x	2.5	i
Cc1ccc(Nc2nc(NCc3ccco3)c3ccccc3n2)cc1	-47.0%	11.2µM*	-12.6%	u	2.0	i

Compound activity (PubChem BioAssay)
